The panel holds about 83,000 compounds, 20% with a hit somewhere; the sample as a whole holds those more often.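 Treatment: one concentration, 48 hours, 96-well format. Scoring: percent growth, with anything below 10 considered active.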 The source made the active and inactive calls.
The compounds below were run on HL-60(TB) leukemia (assay: NCI-60 one-dose screen, 48 h (100 = growth as untreated, 0 = no growth, -100 = all killed)). Conditions: 10 µM unless noted.

SMILES | growth
CC1(C)CC[C@]23CC[C@]4(C)[C@H](CC[C@@H]5[C@@]6(C)CC[C@H](NCO)C(C)(C)[C@@H]6CC[C@]54C)[C@H]2[C@H]1OC3 | 4.17% (active)
N/C(=N\c1nc2ccc([N+](=O)[O-])cc2s1)C(Cl)(Cl)Cl | 20.7% (inactive)
Fc1ccccc1/C=C(/C1=NCCN1)n1cnc2ccccc21 | 94.5% (inactive)
CCOC(=O)c1cccc(NC2=C(Cl)C(=O)C(C)=C(C)C2=O)c1 | 31.2% (inactive)
CN1CCN(c2ccc3c(C(N)=O)c(NC(=O)c4ccc(C(C)(C)C)cc4)sc3c2)CC1 | 28.5% (inactive)
COc1ccc(NS(=O)(=O)c2ccc(-c3cnc(C4CC4)o3)cc2)cc1Cl | 3.27% (active)
CC(C)(C)CC(C)(C)n1nnnc1C(Nc1nccs1)c1cc2cccc3ccc4cccc1c4c32 (stereo not given) | 107% (inactive)
COc1ccc(Cc2nn(CC(=O)N/N=C/c3ccc(Cl)cc3)c(=O)c3c(C)noc23)cc1 | 101% (inactive)
NC(=O)c1cccc(-n2ccc3cc(NC(=O)Nc4ccc(N5CCOCC5)c(C(F)(F)F)c4)ccc32)n1 | -52.2% (active)
C[C@H]1[C@H](C)CC[C@]2(COC(=O)c3cccnc3)CC[C@]3(C)C(=CC[C@@H]4[C@@]5(C)CCCNC(C)(C)[C@@H]5CC[C@]43C)[C@H]12 | 23.9% (inactive)
CCN1CCN(Cc2ccc(C(=O)Nc3ccc(C)c(Oc4ccc(-c5[nH]nc6ncnc(N)c56)cc4)c3)cc2C(F)(F)F)CC1 | 139% (inactive)
CS(=O)(=O)c1nccc(-c2c(-c3ccc(F)c(OCCc4ccc(F)cc4)c3)nc3sccn23)n1 | -12.1% (active)
O=C(CCCCCCNC(=O)C(O)(O)C(F)(F)F)Nc1ccc(Cl)cc1 | 9.84% (active)
OC1CCN(CCCOc2c3ccc(Cl)cc3nc3c2oc2ccccc23)CC1 | -35% (active)
CCOc1ccccc1NC1=C(Cl)C(=O)c2nc(C)ccc2C1=O | -36.8% (active)
CCn1c2ccccc2c2cc(-n3nncc3-c3ccccc3)ccc21 | 3.73% (active)
CN(C)CCCOc1ccc2c(c1)CN(C(=O)c1cc(C(=O)N3Cc4cccc(F)c4C3)ccc1O)C2 | 107% (inactive)
NS(=O)(=O)c1ccc(CCn2c(-c3ccc(C(=O)O)cc3)nc(-c3ccccc3)c2-c2ccccc2)cc1 | 101% (inactive)
Cc1ccc(NC(=O)c2ccc(CN3CCN(C)CC3)c(I)c2)cc1Oc1ccc(-c2[nH]nc3ncnc(N)c23)cc1 | 118% (inactive)
COc1ccc(C2CC(c3cccc(OCCCCOc4cccc(C5=NOC(c6ccc(OC)cc6)C5)c4)c3)=NO2)cc1 (stereo not given) | 89.6% (inactive)

SMILES | growth
NS(=O)(=O)c1ccc(Nc2nc(N/N=C/c3ccc(F)cc3)nc(Nc3ccccc3)n2)cc1 | 60.4% (inactive)
COc1ccc([C@@H]2c3[nH]c4ccccc4c3CC3C(=O)N(C4CCN(Cc5c(F)cccc5F)CC4)CC(=O)N32)c(OC)c1 (stereo not given in full) | 39.6% [5.26 µM] (inactive)
O=C1Nc2cc(Cl)ccc2/C1=C\c1ccc(OCc2ccccc2)cc1 | 113% (inactive)
COc1cc2oc(-c3cccc(NC(=O)c4cc(N)ccc4Cl)c3)cc(=O)c2c(OC)c1OC | 99.7% (inactive)
COc1ccc(C2CC(c3cccc(OCCCCOc4cccc(C5=NN(C(C)=O)C(c6ccc(OC)cc6)C5)c4)c3)=NN2C(C)=O)cc1 (stereo not given) | 46.2% (inactive)
O=C(CSc1nnc(-c2cccs2)n1-c1ccccc1)Nc1ccccc1 | 76% (inactive)
CC(Nc1ncnc2ccc(-c3cnc(N)nc3)cc12)c1ccccc1 (stereo not given) | 35.3% (inactive)
CN1CCN(CCNc2nc(-c3cccc(NS(=O)(=O)c4cccc5c(N(C)C)cccc45)c3)cs2)CC1 | 45% (inactive)
CS(=O)(=O)c1ccc2c(c1)c1c(n2S(=O)(=O)c2ccc(Cl)cc2)CCCC1 | 4.55% (active)
CC[C@]12C=CCN3CC[C@]4(C(=C(C(=O)OC)C1)Nc1cc5c(cc14)[C@@H]1[C@H](O5)[C@@H](O)[C@@]4(CC)CC(C(=O)OC)=C5Nc6cc(O)ccc6[C@@]56CCN1C46)C32 (stereo not given in full) | -9.82% (active)
CS(=O)c1nccc(-c2c(-c3ccc(F)c(OCCc4ccc(F)cc4)c3)nc3sccn23)n1 (stereo not given) | -13.4% (active)
O=c1/c(=C\c2ccc(-c3ccccc3)o2)sc2nc(-c3ccccc3)nn12 | 107% (inactive)
O=C(Nc1ccc2c(ccn2Cc2ccccn2)c1)c1ccnnc1 | 145% (inactive)
COc1ccc(/C=N\NC(=O)c2cnn(CC(O)c3ccccc3)c2N)cc1OCc1ccc(Cl)cc1 (stereo not given) | 99.7% (inactive)
CC(=O)OC[C@@]12Oc3c(cccc3-c3ccc(O)c4c3O[C@]3(COC(C)=O)C(=C4O)C(=O)C[C@H](C)[C@@H]3OC(C)=O)C(O)=C1C(=O)C[C@H](C)[C@@H]2OC(C)=O | -46.3% (active)
CCCCc1nc2c(N)nc3ccccc3c2n1Cc1cccc(CN)c1 | 11.9% (inactive)
Nc1nc(-c2cccc([N+](=O)[O-])c2)c(N=Nc2ccccc2Cl)s1 | 93.7% (inactive)
O=C(CSc1nc2ccccc2c(=O)n1-c1ccccc1)N/N=C/c1ccc(Oc2ccc(Br)cc2)cc1 | 105% (inactive)
COc1cc(Nc2c(C#N)cnn3cc(-c4cnn(CC(C)(C)O)c4)cc23)ccc1Cl | 47.8% (inactive)
CS(=O)(=O)c1ccc(-c2nn(-c3ccccc3)cc2/C=N/NC(=O)c2nc(N)n[nH]2)cc1 | 76.8% (inactive)
